Compounds with a hit are over-represented: about 11% of the library has one in this group of screens.
USP28 block – human USP28 deubiquitinase inhibition. inhibition, % at 25 µM. purified USP28, Ub-rhodamine cleavage fluorescence, 30 min. Q96RU2. hit rate 3% among 47,000
USP17 inh – inhibitors of human USP17 deubiquitinase | purified USP17, Ub-rhodamine cleavage fluorescence, 3 h | hit rate 6.5% among 47,000 | inhibition, % at 50 µM | A8MUK1 | AID 1645855
Target sequence (A8MUK1 whole entry, looked up): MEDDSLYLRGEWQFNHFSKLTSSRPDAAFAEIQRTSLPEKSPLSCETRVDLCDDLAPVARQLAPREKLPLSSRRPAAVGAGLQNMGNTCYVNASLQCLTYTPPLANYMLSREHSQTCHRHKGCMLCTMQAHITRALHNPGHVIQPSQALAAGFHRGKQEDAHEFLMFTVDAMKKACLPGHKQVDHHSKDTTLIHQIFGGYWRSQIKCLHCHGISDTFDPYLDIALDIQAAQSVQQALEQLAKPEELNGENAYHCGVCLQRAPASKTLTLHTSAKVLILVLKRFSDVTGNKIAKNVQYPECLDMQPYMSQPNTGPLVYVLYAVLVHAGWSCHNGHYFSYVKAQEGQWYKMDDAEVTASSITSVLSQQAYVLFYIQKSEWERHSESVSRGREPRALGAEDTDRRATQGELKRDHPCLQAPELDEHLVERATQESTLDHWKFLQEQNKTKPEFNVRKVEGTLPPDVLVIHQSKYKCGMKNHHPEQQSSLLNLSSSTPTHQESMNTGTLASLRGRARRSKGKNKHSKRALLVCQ
OTUD3 inh – inhibitors of human OTUD3 deubiquitinase; Q5T2D3; purified OTUD3, Ub-rhodamine fluorescence, 2 h; inhibition, % at 25 µM; hit rate 0.7% among 47,000
USP30 block – inhibitors of human USP30 deubiquitinase | purified USP30, Ub-rhodamine cleavage fluorescence | hit rate 5.3% among 47,000 | Q70CQ3 | inhibition, % at 25 µM
* hit, by the source's call; i = inactive; nt = not tested or not shown. Cut-off read from the data, not from the text of the source: active = inhibition above about 30%; inactive = the rest.

SMILES	USP28 block	USP17 inh	OTUD3 inh	USP30 block
COc1ccc(CNC(=O)CCc2nnc3n(Cc4ccccc4Cl)c(=O)c4ccccc4n23)cc1	36*	43*	33*	40*
O=C(CN1CCC2(CCC1=O)CNC(=O)c1ccccc1O2)NC1CCCC1 (centres undefined)	-10	-6	-9	-19
O=C(COc1ccccc1)Nc1cnc(-c2cccnc2)nc1	7	0	8	14
Cc1nc2c(c(-c3ccco3)c1C#N)N1CCC2CC1	-206	-146	-205	i
O=C(/C=C/c1ccccc1)Nc1c2c(nc3c1CCC3)CCCC2	11	21	9	40*
Cc1cccc(OCC(=O)Oc2ccc(-n3cnnn3)cc2)c1C	1	0	2	-2
CCOC(=O)c1ccc(NC(=O)C[n+]2cc(-c3ccc(C)cc3)n3c2CCC3)cc1	20	-2	9	32*
CCN1CCc2c(sc(NC(=O)CSc3ccc(F)cc3)c2C(N)=O)C1	2	0	-2	8
Cc1cc(Nc2ccc(C(=O)Nc3ccc(F)cc3)cc2)n2nc(-c3cccnc3)nc2n1	10	-7	7	25
CS(=O)(=O)N1CCc2ccc(C(=O)Nc3ccc(F)cc3)cc21	-8	33*	-7	-27
Cc1[nH]c2ccccc2c1CCNC(=O)/C(=C/c1ccccc1)NC(=O)c1ccccc1	2	1	1	-11
Cc1ccc2nc(NC(=O)c3ccccc3Cl)[nH]c(=O)c2c1	-6	46*	-1	-13
CC(C)CC1NC(=O)C2CCCN2C1=O (centres undefined)	51*	71*	33*	18
O=C(NCc1ccco1)C(=O)Nc1ccc(F)c(Cl)c1	-12	35*	-9	-11
Cc1cccc(CNS(=O)(=O)c2ccc(-c3cc(C)no3)s2)c1	16	36*	11	29
O=C1CC(C(=O)Nc2cccc(Cl)c2)c2ccc(F)cc2N1 (centres undefined)	15	-5	-8	-5
CCOc1ccc(NC(=O)c2cccc(-n3cnnc3)n2)cc1	25	17	16	20
O=C(Nc1nnc(CCc2ccccc2)s1)C(=O)c1c[nH]c2ccccc12	11	23	4	35*
O=C(Cc1nc2ccccc2[nH]1)NCc1ccc(F)cc1	2	2	1	-10
COc1cccc(-c2cnc([C@@H]3COCCN3C3CCN(C)CC3)[nH]2)c1	0	-10	7	10
O=C(CSc1nnc(-c2ccncc2)o1)N1CCCc2ccccc21	6	1	5	32*
O=C(NC1CCCC1)N1C[C@H](O)[C@H]2C[C@@H]1CC[C@H]2N1CCOCC1	-29	-11	-11	-18
COc1ccc(CNC(=O)c2cccc(-c3cnc(N4CCCC4)nc3)c2)cc1	0	45*	-1	49*
O=C(NC1CCCCCC1)c1cccc(S(=O)(=O)Nc2cc(C(F)(F)F)ccc2Cl)c1	15	33*	6	31*
CC(C)c1ccc(NC(=O)Cc2csc(COc3ccccc3)n2)cc1	5	4	8	-20
SMILES	USP28 block	USP17 inh	OTUD3 inh	USP30 block
Cc1nc(-c2cccnc2)nc(NCc2ccccc2)c1Cl	25	8	-2	8
Cn1nc(C(=O)Nc2cccc(F)c2)c(=O)c2ccccc21	21	45*	17	37*
COc1ccc2c(C)cc(SCC(=O)Nc3nsc(-c4ccc(C)cc4)n3)nc2c1	55*	60*	47*	82*
CC(Sc1nnc(-c2ccccc2Br)o1)C(=O)Nc1cccc(Cl)c1 (centres undefined)	23	22	23	43*
CC(=O)N1CCOCC2(CCN(S(=O)(=O)c3ccc(C(C)C)cc3)CC2)C1	2	-19	1	6
c1ccc2c(-c3nnc(C4CC4)o3)nnc(NCCCN3CCCC3)c2c1	-7	40*	-11	-44
CCC(C(=O)Nc1c2c(nn1-c1ccc(Cl)cc1)CS(=O)(=O)C2)c1ccccc1 (centres undefined)	0	38*	0	12
Cc1ccc(F)cc1NC(=O)C1Cc2ccccc2CN1C(=O)c1ccco1 (centres undefined)	-22	2	-12	-130
Brc1cnc(N2CCC3(CC2)OCCO3)nc1	1	1	7	14
Cn1c(=O)c2c(nc3n(CCc4ccccc4)c(-c4ccccc4)cn23)n(C)c1=O	19	0	10	41*
CCc1nnc(NC(=O)CN2C(=O)CCc3ccccc32)s1	0	-5	9	0
O=C(Cn1cnc2ccccc2c1=O)NC(c1ccccc1)c1ccccc1	14	18	5	33*
O=C(/C=C/c1ccc(Br)cc1)N1CCc2ccccc2C1	0	35*	2	-9
Cc1ccc(COc2cc(C(=O)NCC3CCCO3)c3ccccc3n2)cc1 (centres undefined)	3	5	4	46*
O=C(Cn1c(=O)n(CC2CCC(C(=O)NC3CCCC3)CC2)c(=O)c2ccccc21)NCc1ccco1 (centres undefined)	50*	54*	58*	39*
O=C(COc1nc2ccccc2nc1N1CCOCC1)N1CCc2ccccc21	-173	-126	-156	i
CNc1nc(C2CCCN(C)C2)nc2c1CCN(C(=O)c1cccnc1)C2 (centres undefined)	-5	-11	-9	-13
CCN1[C@H]2CCN(C(=O)Nc3ccccc3)CC[C@@H]2Oc2ccccc2S1(=O)=O	-11	-8	0	-5
O=S(=O)(Nc1ccc(N2CCCCC2)cc1)c1ccccc1F	-20	34*	-24	-68
CC(=O)OC[C@]12Oc3ccc(-c4ccc5c(c4O)C(O)=C4C(=O)C[C@@H](C)[C@@H](OC(C)=O)[C@@]4(COC(C)=O)O5)c(O)c3C(O)=C1C(=O)C[C@@H](C)[C@H]2OC(C)=O	5	-3	19	6
Cc1ccccc1OCCN1C(=O)C2CN(C(N)=O)CCN2C1=O (centres undefined)	14	12	13	31*
Cc1nn(-c2cccc(F)c2)c2c1C(C(=O)c1ccc(Cl)s1)CC(=O)N2 (centres undefined)	0	23	-10	50*
CCCCCCCCCCCCCCCc1cc(O)cc(O)c1C(=O)O	53*	89*	36*	56*
Cc1ccc(N(C(=O)CCCC(=O)Nc2ccccn2)C(C(=O)NC2CCCC2)c2ccc(F)cc2)cc1C (centres undefined)	24	37*	15	38*
CCc1noc(-c2ccc(OCC(=O)Nc3cc(C)cc(C)c3)cc2)n1	10	25	0	44*
CC(=O)c1cccc(NC(=O)c2ccc(CN(c3ccc(C)c(C)c3)S(C)(=O)=O)cc2)c1	73*	14	4	23
